In PubChem BioAssay (EPA / NIEHS):
The source made the active and inactive calls. Rule for the calls: active = hit-call score of the fitted dose curve at least 0.9, where 1 is the maximum; inactive = score below 0.9.

Target: Hepatocyte nuclear factor 3-beta (Homo sapiens) (UniProt Q9Y261)
Assay: ATG_FoxA2_CIS: Attagene CIS-FACTORIAL HepG2 Assay for human Forkhead box A2 (FOXA2) (AID 2282942)
Details: HepG2 cis-reporter transcription factor activity, 24 h; actives raise or lower the signal
In short: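 Endogenous transcription factor activity was read in HepG2 cells carrying transiently transfected cis-promoter reporter units. After 24 h dosing, reporter mRNA was quantified by RT-PCR and capillary electrophoresis, and values fitted bidirectionally versus DMSO.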

Sequence of Hepatocyte nuclear factor 3-beta (Homo sapiens) (Q9Y261 whole entry, looked up): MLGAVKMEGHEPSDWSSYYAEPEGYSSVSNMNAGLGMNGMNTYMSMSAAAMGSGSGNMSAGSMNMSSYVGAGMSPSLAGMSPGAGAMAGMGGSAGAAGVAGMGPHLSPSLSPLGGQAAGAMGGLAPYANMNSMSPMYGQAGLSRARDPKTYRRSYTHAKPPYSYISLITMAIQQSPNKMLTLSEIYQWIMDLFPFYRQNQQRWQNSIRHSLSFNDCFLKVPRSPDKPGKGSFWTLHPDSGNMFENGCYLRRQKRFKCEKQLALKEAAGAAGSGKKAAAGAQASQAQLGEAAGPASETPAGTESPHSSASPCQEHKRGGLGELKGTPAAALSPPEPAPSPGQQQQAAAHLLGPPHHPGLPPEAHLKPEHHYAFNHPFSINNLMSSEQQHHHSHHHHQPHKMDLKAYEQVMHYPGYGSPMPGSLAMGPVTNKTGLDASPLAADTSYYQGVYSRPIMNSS

SMILES | outcome
c1ccc2c(c1)Cc1ccccc1-2 | inactive
CN1CCN(c2ccccc2/C=C2\SCCN(c3ccc(Cl)c(Cl)c3)C2=O)CC1 | inactive
FC(F)(I)C(F)(F)C(F)(F)C(F)(F)C(F)(F)C(F)(F)I | inactive
CCC(C)(C)C1CCC(O)CC1 (stereo unspecified) | inactive
CCc1ccc(CCOc2ccc(CC3SC(=O)NC3=O)cc2)nc1 (stereo unspecified) | inactive
CC(C)(C)CC(C)(C)c1ccc(O)c(-n2nc3ccccc3n2)c1 | inactive
CC(C)(C)c1ccc(O)c(C(C)(C)C)c1 | inactive
N#C[C@@H]1CC(F)(F)CN1C(=O)CNC1CC2CCC(C1)N2c1ncccn1 (stereo partly specified) | inactive
NC(=O)N1C(=O)C(C(=O)c2cc(Cl)cs2)c2cc(F)c(Cl)cc21 (stereo unspecified) | inactive
CCCCCCCCCCCCCCCS(=O)(=O)Oc1ccccc1 | inactive
CCCCCCCC(=O)O | inactive
Cc1cc(CCN2CCN(c3nsc4ccccc34)CC2)cc2c1NC(=O)CC2(C)C | inactive
COCC(C)O (stereo unspecified) | inactive
CCCCC(CC)COC(=O)CCCCC(=O)OCc1ccccc1 (stereo unspecified) | inactive
COc1ccc([N+](=O)[O-])cc1N | inactive
CCOC(=O)CC(O)(CC(=O)OCC)C(=O)OCC | inactive
CCCCCCCCC(=O)O | inactive
Cc1cc(C)c(O)c(C)c1 | inactive

SMILES | outcome
CCCCC[C@H](O)CC(=O)CCc1ccc(O)c(OC)c1 | inactive
NCC(F)(F)C(F)(F)C(F)(F)C(F)(F)C(F)(F)C(F)(F)C(F)(F)F | inactive
O=[N+]([O-])c1ccc(O)cc1 | inactive
COC(=O)CCCCC(=O)OC | inactive
CC(C)CCCCCCOC(=O)CCCCC(=O)OCCCCCCC(C)C | inactive
CC(C)(C)c1cc(C(C)(C)C)c(O)c(C(C)(C)C)c1 | inactive
CCCCCCCCCCCCN1CCCC1=O | inactive
Oc1cc2ccccc2c2ccccc12 | inactive
C[C@@H]1C[C@H]2[C@@H]3CCC4=CC(=O)C=C[C@]4(C)[C@@]3(F)[C@@H](O)C[C@]2(C)[C@@]1(O)C(=O)COP(=O)(O)O | inactive
COc1cc(CCC(=O)CC(=O)CCc2ccc(O)c(OC)c2)ccc1O | inactive
O=c1c(-c2ccc(O)cc2)coc2cc(O)ccc12 | inactive
CN(C)C=O | inactive
Cc1oc(-c2ccccc2)nc1CCOc1ccc(C[C@H](Nc2ccccc2C(=O)c2ccccc2)C(=O)O)cc1 | inactive
OC1CCC(C2CCCCC2)CC1 (stereo unspecified) | inactive
CCCCCCCCOC(=O)CCCCCCCCC(=O)OCCCCCCCC | inactive
CC(O)C(=O)O (stereo unspecified) | inactive
CCc1nn(C2CCCCC2)c2cc(C3(C#N)CCC(C(=O)O)CC3)ccc12 (stereo unspecified) | inactive

Tested on: not listed separately
Assay: ATG_FoxO_CIS: Attagene CIS-FACTORIAL HepG2 Assay for human Forkhead box O (FoxO) (AID 2282943)
Details: HepG2 Attagene cis-reporter, FoxO element, mRNA; actives raise or lower the signal
In short: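 24 h chemical exposure, HepG2 with transient cis-MRTU transfection. RNA extraction, oligo(dT) RT, reporter-specific PCR, primer-extension labelling, HpaI digestion, CE fragment analysis; bidirectional fit, DMSO baseline.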

SMILES | outcome | AC50
c1ccc2c(c1)Cc1ccccc1-2 | inactive | 
CN1CCN(c2ccccc2/C=C2\SCCN(c3ccc(Cl)c(Cl)c3)C2=O)CC1 | inactive | 
FC(F)(I)C(F)(F)C(F)(F)C(F)(F)C(F)(F)C(F)(F)I |  | 17.4 µM (active)
CCC(C)(C)C1CCC(O)CC1 (stereo unspecified) | inactive | 
CCc1ccc(CCOc2ccc(CC3SC(=O)NC3=O)cc2)nc1 (stereo unspecified) | inactive | 
CC(C)(C)CC(C)(C)c1ccc(O)c(-n2nc3ccccc3n2)c1 | inactive | 
CC(C)(C)c1ccc(O)c(C(C)(C)C)c1 | inactive | 
N#C[C@@H]1CC(F)(F)CN1C(=O)CNC1CC2CCC(C1)N2c1ncccn1 (stereo partly specified) | inactive | 
NC(=O)N1C(=O)C(C(=O)c2cc(Cl)cs2)c2cc(F)c(Cl)cc21 (stereo unspecified) | inactive | 
CCCCCCCCCCCCCCCS(=O)(=O)Oc1ccccc1 | inactive | 
CCCCCCCC(=O)O | inactive | 
Cc1cc(CCN2CCN(c3nsc4ccccc34)CC2)cc2c1NC(=O)CC2(C)C | inactive | 
COCC(C)O (stereo unspecified) | inactive | 
CCCCC(CC)COC(=O)CCCCC(=O)OCc1ccccc1 (stereo unspecified) | inactive | 
COc1ccc([N+](=O)[O-])cc1N | inactive | 
CCOC(=O)CC(O)(CC(=O)OCC)C(=O)OCC | inactive | 
CCCCCCCCC(=O)O | inactive | 
Cc1cc(C)c(O)c(C)c1 | inactive | 

SMILES | outcome | AC50
C#C[C@]1(O)CC[C@H]2[C@@H]3CCC4=CC(=O)CC[C@@H]4[C@H]3CC[C@@]21C | inactive | 
CCCCC[C@H](O)CC(=O)CCc1ccc(O)c(OC)c1 | inactive | 
NCC(F)(F)C(F)(F)C(F)(F)C(F)(F)C(F)(F)C(F)(F)C(F)(F)F | inactive | 
O=[N+]([O-])c1ccc(O)cc1 | inactive | 
COC(=O)CCCCC(=O)OC | inactive | 
CC(C)CCCCCCOC(=O)CCCCC(=O)OCCCCCCC(C)C | inactive | 
CC(C)(C)c1cc(C(C)(C)C)c(O)c(C(C)(C)C)c1 | inactive | 
CCCCCCCCCCCCN1CCCC1=O | inactive | 
Oc1cc2ccccc2c2ccccc12 | inactive | 
C[C@@H]1C[C@H]2[C@@H]3CCC4=CC(=O)C=C[C@]4(C)[C@@]3(F)[C@@H](O)C[C@]2(C)[C@@]1(O)C(=O)COP(=O)(O)O | inactive | 
COc1cc(CCC(=O)CC(=O)CCc2ccc(O)c(OC)c2)ccc1O | inactive | 
O=c1c(-c2ccc(O)cc2)coc2cc(O)ccc12 | inactive | 
CN(C)C=O | inactive | 
Cc1oc(-c2ccccc2)nc1CCOc1ccc(C[C@H](Nc2ccccc2C(=O)c2ccccc2)C(=O)O)cc1 | inactive | 
OC1CCC(C2CCCCC2)CC1 (stereo unspecified) | inactive | 
CCCCCCCCOC(=O)CCCCCCCCC(=O)OCCCCCCCC | inactive | 
CC(O)C(=O)O (stereo unspecified) | inactive | 
CCc1nn(C2CCCCC2)c2cc(C3(C#N)CCC(C(=O)O)CC3)ccc12 (stereo unspecified) | inactive | 
